Screening results deposited in PubChem BioAssay by National Center for Advancing Translational Sciences (NCATS).
Giardia FBPA inh: Giardia lamblia aldolase inhibition; A8B2U2; purified Giardia FBPA; Potency, µM (highest dose often 59.6 µM), usual class: inhibitors; 290,000 compounds, 0.71% hits; AID 2451; note: nearly all actives have a fitted effect of over 55% in size
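Giardia FBPA (40 nM reagent) was preincubated 10 min at RT with compound (up to 57.5 uM final), then substrate plus GAPDH/TPI/NAD/arsenate coupling system with diaphorase/resazurin was added; resorufin fluorescence (525/598 nm) was read after 20 min.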
TbPYK inhibitor: T. brucei pyruvate kinase inhibition; TbPYK enzyme, Kinase-Glo Plus ATP luminescence, 45 min; Q57TT1; Potency, µM (titrated, usually from 76.8 µM), hits mostly inhibitors; 410,000 compounds, 0.12% hits; note: nearly all actives have a fitted effect of over 50% in size
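Activity of T. brucei pyruvate kinase was followed by Kinase-Glo Plus luminescence after the enzyme reacted 45 min at room temperature with 130 uM ADP (final) and substrate. Test compounds were added before ADP at multiple concentrations.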
Cycloheximide cs: affects cycloheximide protein synthesis inhibition readout, counter-screen; 300,000 compounds, 12% hits; max response, %; cell reporter, cycloheximide protein synthesis inhibition counterscreen; in the data active = max response mostly above about 13%, no sharp cut-off; inactive = mostly below about 14%; note: read at 38.3 µM for the half of the compounds with a filed dose
RE007 growth inh: less growth of the S. pombe RE007 Vpr strain | Potency, µM (top dose mostly 92.2 µM), hits mostly inhibitors | AID 651644 | 360,000 compounds, 0.21% hits | S. pombe RE007 Vpr strain, BacTiter-Glo ATP luminescence, 24 h; active = well fitted falling curve with a large enough effect; inconclusive = small, poorly fitted or top-dose-only effect; inactive = no such curve, though single readings can be large or run the other way; note: nearly all actives have a fitted effect of over 50% in size
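Fission yeast RE007 carrying one integrated HIV-1 vpr copy, seeded at OD 0.01 in PMG+AL medium with 23 nL pinned compound. Grown 24 h at 30 degrees; viability read by BacTiter-Glo luminescence after 5 min.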
LmPK inhibitor: blocks Leishmania mexicana pyruvate kinase activity; Potency, µM (titrated, usually from 57.5 µM), hits mostly inhibitors; AID 1721; Q27686; 290,000 compounds, 0.37% hits; purified LmPK, Kinase-Glo ATP luminescence, 1 h
Target sequence (Q27686 whole entry, looked up): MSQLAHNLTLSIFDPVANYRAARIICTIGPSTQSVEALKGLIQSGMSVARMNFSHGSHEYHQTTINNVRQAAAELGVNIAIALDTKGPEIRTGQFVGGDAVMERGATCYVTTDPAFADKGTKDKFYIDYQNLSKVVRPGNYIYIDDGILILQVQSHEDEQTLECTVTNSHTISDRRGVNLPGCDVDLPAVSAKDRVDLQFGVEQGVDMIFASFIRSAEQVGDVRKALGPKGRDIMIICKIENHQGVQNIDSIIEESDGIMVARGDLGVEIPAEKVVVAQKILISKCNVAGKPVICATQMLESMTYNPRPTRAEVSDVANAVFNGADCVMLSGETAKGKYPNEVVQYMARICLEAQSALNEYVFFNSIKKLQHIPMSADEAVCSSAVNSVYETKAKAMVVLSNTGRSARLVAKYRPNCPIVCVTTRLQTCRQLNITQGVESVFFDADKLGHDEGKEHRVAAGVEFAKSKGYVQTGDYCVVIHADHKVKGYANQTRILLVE
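Purified LmPK (0.1 nM) with 0.5 mM PEP and 0.1 mM ADP in imidazole buffer pH 7.2 with MgCl2/KCl, 1 h at room temperature. ATP formed was read by luciferase luminescence and normalized to no-enzyme and uninhibited controls.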
Shiga toxin inh: blocks Shiga toxin action in Vero cells; Vero cells, Shiga toxin protein synthesis inhibition reporter; inhibition, % at 38.7 µM; 290,000 compounds, 9.2% hits; in the data active = inhibition mostly above about 28%, no sharp cut-off; inactive = mostly below about 43%
A number is an active result; i = inactive; ? = inconclusive; nt = not tested or not shown; [ ] = dose if it differs, or a comment. The sample as a whole holds a higher share of hits than the screen did. Unless noted, calls come from the whole dose curve; as a rule, active = well fitted curve in the direction sought with a large enough effect; inconclusive = small, poorly fitted or top-dose-only effect, or another doubt; inactive = no such curve, though single readings can be large; an effect the other way counts as inactive or inconclusive.

SMILES	Giardia FBPA inh	TbPYK inhibitor	Cycloheximide cs	RE007 growth inh	LmPK inhibitor	Shiga toxin inh
O=C(c1cccs1)c1cn(CC(=O)N2CCc3ccccc3C2)c2ccccc12	i	i	48.2	i	i	i
O=C(Nc1nccs1)c1cccc(NC(=O)C2CC2)c1	i	i	i	i	i	i
Cc1cn(C)c(CC(=O)N2CCN(c3ccccc3F)CC2)c1C(=O)O	nt	i	nt	nt	nt	nt
Cc1cccc(-c2noc(-c3ccoc3C)n2)c1	i	i	35	i	?	100
Cc1ccc(-n2ncc(C(=O)NC3CCCCC3)c2C2CCN(C(=O)OC(C)(C)C)CC2)cc1	nt	i	nt	nt	nt	nt
Cc1ccc(/C=N\Nc2cn[nH]c(=O)c2Cl)cc1	i	i	38	i	i	i
COc1ccc(C(=O)CN2C(=O)N(c3cc(C)cc(C)c3)S(=O)(=O)c3ccccc32)cc1	nt	i	nt	nt	nt	nt
O=C(NCc1cccc(Cl)c1)c1ccc2c(c1)OCCO2	i	i	21.5	i	i	nt
CCSc1nnc(-c2ccc(Cl)cc2Cl)o1	i	i	57	?	i	85
Cc1ccc(C(=O)Nc2nc(COc3ccccc3)cs2)s1	i	i	31	i	i	82
CCOc1ccc(C(=O)COC(=O)c2cccc(-n3cnnn3)c2)cc1	nt	i	56	i	i	51
COc1ccc(/C=N/NC(=S)Nc2ccccc2)cc1COc1cccc(C)c1C	i	i	i	i	i	31
Cc1nn(-c2ccccc2)c2[nH]c(=O)cc(C(F)F)c12	nt	i	nt	i	nt	nt
CS(=O)(=O)N1CCC2(CC1)CN(C(c1ccccc1)c1ccccc1)C2	i	i	nt	nt	nt	nt
CNS(=O)(=O)c1cn(CC(=O)Nc2cccc(C(F)(F)F)c2)cc1S(=O)(=O)NC	nt	i[15.4 µM]	nt	nt	nt	nt
N#Cc1cnc(Nc2nc3ccccc3o2)nc1-c1ccccc1	i	i	i	i	i	i
O=C(O)CC/C(=N\Nc1ccccc1[N+](=O)[O-])c1cccs1	i	i	47	i	i	58
COc1cccc2sc(Nc3nnc(-c4cccs4)o3)nc12	?	i	21	i	i	74
Cc1ccccc1-c1nc2cc(Cl)ccc2o1	i	i	38	i	i	i
CC(C)C(=O)N1CCN(c2ccc(NC(=S)NC(=O)c3cc4ccccc4o3)cc2)CC1	nt	i	33	i	i	75
CCCc1cnc2c(c1SCc1ccc(C(F)(F)F)cc1)c(=O)n(C)c(=O)n2C	nt	i	nt	nt	nt	nt
Cc1nc(CSc2nnc(N)s2)cs1	i	i	i	i	i	i
Cc1cc(C)c2nc3sc(C(=O)N4CCOCC4)c(N)c3cc2c1	?	i	29	i	i	101
CCCOc1ncnc2c1[nH]c1ccc(C)cc12	i	i	45	i	i	108
CCCCCC(=O)N(O)C1CC(=O)N(c2ccccc2)C1=O (centres undefined)	i	i	i	10µM	i	i
SMILES	Giardia FBPA inh	TbPYK inhibitor	Cycloheximide cs	RE007 growth inh	LmPK inhibitor	Shiga toxin inh
O=C(CSc1nc2cc(Cl)ccc2o1)NCCc1ccccc1	i	i	i	i	i	i
Cc1ccc(N/C=C2\CCCCC2=O)nc1	i	i	58	i	i	107
CCCCOc1ccc(C(=O)Nc2onc3c2CCCC3)cc1	nt	i	nt	nt	nt	nt
Cc1ccccc1-c1nc2sc(C)c(C)c2c(=O)o1	i	i	17	i	i	nt
CCOC(=O)c1ccc(NC(=O)CCCc2nc(-c3cc(OC)c(OC)c(OC)c3)no2)cc1	nt	i	nt	nt	nt	nt
CCC(C)n1c(=O)c2sccc2n2c(CCCC(=O)NCc3ccccc3Cl)nnc12 (centres undefined)	nt	i	nt	nt	nt	nt
CC(C)Cc1nc(N2CCC(C(N)=O)CC2)c2nnn(Cc3ccccc3)c2n1	i	i	i	i	i	i
Cc1csc(NC(=O)C2=NN(c3ccccc3)C(=O)CC2)n1	i	i	i	i	i	i
CCn1c(=N)n(CC(=O)c2cccc([N+](=O)[O-])c2)c2ccccc21	i	i	38	i	i	81
Nc1nc2ccc(C(=O)Nc3ccccc3)cc2s1	i	i	92.7	i	i	168.4
Cc1csc(NC(=O)c2cc3c(s2)CCCC3)n1	i	i	62	nt	?	81
C/C(=C\C(=O)c1ccc(C)cc1)Nc1cccc(O)c1	i	i	43.3	i	i	93.3
Brc1ccc(-c2csc(-c3ccncc3)n2)cc1	i	i	i	i	i	42
O=C(O)CCSc1nnc(-c2ccc(Cl)cc2Cl)o1	nt	i	nt	nt	nt	nt
COc1ccc(-c2cc(-c3c(O)c(OC)c4occc4c3OC)[nH]n2)cc1	i	i	21	i	i	79
CCN(Cc1cnn(C)c1)C(=O)c1ccc2nc(Cc3ccccc3F)oc2c1	nt	i	nt	i	nt	nt
O=C(CCN1C(=O)c2ccccc2C1=O)N1CCOCC1	i	i	i	i	i	i
O=C(Nc1ccccc1N1CCCC1)c1ccc(Br)o1	i	i	9.2	i	i	i
CC1CCCCC1NC(=S)NC(=O)c1ccccc1Cl (centres undefined)	nt	i	nt	i	nt	nt
CCN(CC)C(=O)CSc1nc(-c2ccc(C)cc2)nc2c1COC(C)(C)C2	i	nt	19.8	i[3.69 µM]	i	i
Cc1ccc(SCCNC(=O)c2ccccc2F)cc1	i	i	13.3	i	i	i
Cc1cn(C)c(CC(=O)Nc2cccc(Cl)c2C)c1C(=O)O	nt	i	nt	nt	nt	nt
O=C(c1ccc2c(c1)OCO2)N1CCc2ccccc21	i	i	i	i	i	58.7
Cc1cc(N2CCOCC2)n2nc(C)c(-c3ccc(Cl)cc3)c2n1	i	i	i	i	i	i
CC(=O)/C=C/n1c(=S)oc2ccccc21	i	i	32	40µM	i	i
SMILES	Giardia FBPA inh	TbPYK inhibitor	Cycloheximide cs	RE007 growth inh	LmPK inhibitor	Shiga toxin inh
COc1ccc(C2C(CC(=O)O)=C(Nc3ccccc3)C(=O)N2c2ccccc2)cc1 (centres undefined)	i	i	37	i	i	i
CCOC(=O)c1c(N)sc(C(=O)OC)c1C	i	i	i	i	i	i
O=C(c1c(F)cccc1F)N1CCCC(c2nc(-c3cccs3)no2)C1 (centres undefined)	i	i	i	i	i	131
COc1ccc(-c2nc(Cn3c(SCc4ccc(C)cc4)nc4cccnc43)c(C)o2)cc1OC	nt	i	nt	nt	nt	nt
Clc1ccc(Nc2ccc(Cl)nn2)cc1	i	i	i	i	i	48
Clc1ccc(-c2ccc(CNCc3ccccn3)o2)cc1	?	i	21	i	i	24
O=C(/C=C/c1ccc(F)cc1)N1CCN(c2ncccn2)CC1	i	i	24	i	i	71
O=C(Nc1ccc(F)c(Cl)c1)c1nsc(Cl)c1Cl	i	i	47	?	?	82
C/C(=N\NC(=O)c1ccccc1F)c1ccc(C#N)cc1	i	i	38	i	i	129
Cn1cc(CCNC(=O)CCc2nnc(CCCCc3ccccc3)o2)cn1	i	i	i	i	i	i
